Measured values: PubChem BioAssay
Activity calls are given as the source filed them. Unless noted, no rule for the calls is given here.

Tests used:
[1] = anti-His antibody binders, primary screen, artefact control for SMM control protein annotation, biochemical, small-molecule microarray, 635 nm fluorescence (AID 1128); conditions: anti-His Alexa647 antibody binding, higher = more signal;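 also: score merges feature fluorescence with signal-to-noise for each printed compound spot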
[2] = tested on: Human papillomavirus type 1a E7 protein (residues 1-88); experiment: HPV1a E7 small-molecule binders, primary screen, biochemical, small-molecule microarray, residues 1-88, 635 nm (AID 1129); conditions: small-molecule microarray binding, fluorescence 635 nm; higher = more signal
[3] = target: Focal adhesion kinase 1 (Homo sapiens) (UniProt Q05397); experiment: small-molecule microarray binders of FAK, primary screen, biochemical, 635/667 nm fluorescence, BSA, DTT (AID 1130); conditions: PTK2 binding, 635 nm fluorescence, higher = more signal;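 also: composite of spot emission at 667 nm and signal to noise over triplicate slides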
[4] = tested on: Fibrinogen (Alexa647-labelled); experiment: fibrinogen binders on compound microarrays, profiling panel, artefact control for SMM control-protein annotation, biochemical, small-molecule microarray, 635/667 nm fluorescence (AID 1131); conditions: fibrinogen-A647 binding fluorescence, higher = more signal;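 also: z-score merges 667 nm fluorescence with per-spot signal-to-noise over triplicate slides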
[5] = target: Follistatin (Homo sapiens) (UniProt P19883); experiment: follistatin binders on small-molecule microarrays, primary screen, biochemical, small-molecule microarray, 635/667 nm fluorescence (AID 1132); conditions: FST binding, 635 nm fluorescence, higher = more signal
[6] = target: Fibroblast growth factor 2 (Homo sapiens) (UniProt P09038); experiment: FGF2 binders on small-molecule microarrays, primary screen, biochemical, small-molecule microarray, 635/667 nm fluorescence (AID 1133); conditions: small-molecule microarray binding, FGF2, fluorescence 635/667; higher = more signal
[7] = mitochondrial membrane potential change in A549 cells, profiling panel, cell-based, JC-1 fluorescence, basal, 24 h, 100 nL (AID 1138); conditions: higher = more signal;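 also: A549 lung adenocarcinoma cells under basal conditions with no added stimulus; test concentration not given here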
Lefty1 = Lefty1 binders on small-molecule microarrays, primary screen, biochemical, small-molecule microarray, 635/667 nm fluorescence (AID 1139); conditions: small-molecule microarray binding, fluorescence 635/667; higher = more signal
[8] = tested on: wheat germ agglutinin (Triticum aestivum), Alexa647-labelled; experiment: wheat germ agglutinin binders on compound microarrays, profiling panel, artefact control for SMM control-protein annotation, biochemical, small-molecule microarray, 635/667 nm fluorescence (AID 1140); conditions: WGA-A647 binding, 635 nm fluorescence, higher = more signal;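 also: score merges 667 nm feature emission with signal to noise over triplicate slides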
[9] = target: Luciferin 4-monooxygenase (Photinus pyralis) (UniProt P08659); experiment: firefly luciferase enzyme inhibitors, primary screen, biochemical, luminescence, purified enzyme, 2006 set (AID 1141); conditions: SteadyGlo luminescence, 30 min, higher = more signal, called active from +8 up or from −8 down;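 also: cell-free assay with purified firefly luciferase at 100 ng per well in PBS; test concentration not given here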
[10] = tested on: Wnt5a (protein binding on small-molecule microarray); experiment: Wnt5a binders on small-molecule microarray, primary screen, biophysical, 635/667 nm fluorescence (AID 1142); conditions: 635 nm fluorescence, higher = more signal;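 also: fluorescence read at 667 nm with signal to noise per printed feature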
[11] = cell viability in Huh7 cells, primary screen, cytotoxicity control for HCV replication inhibitor project, CellTiter-Glo luminescence, basal, 48 h (AID 1143); conditions: Huh7 HCV replicon, higher = more signal, called active from +8 up or from −8 down;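 also: Huh7 hepatoma cells carrying a hepatitis C replication reporter with no stimulus; test concentration not given here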
[12] = P. aeruginosa biofilm formation inhibitors, primary screen, PAO1 strain, BacTiter-Glo luminescence, LB-PBS (AID 1144); conditions: 12 h, higher = more signal
[13] = CREB reporter modulators without forskolin, primary screen, cell-based, PC12, CRE-LacZ reporter, unstimulated (AID 1145); conditions: no forskolin, luminescence, 4.5 h, higher = more signal, called active from +8 up or from −8 down
[14] = CREB reporter modulators under forskolin, primary screen, cell-based, PC12, CRE-LacZ reporter, forskolin-stimulated (AID 1146); conditions: luminescence, 4.5 h, higher = more signal, called active from +8 up or from −8 down;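 also: PC12 cells with 6xCRE LacZ reporter stimulated by forskolin 10 µM; beta-galactosidase reporter signal reflecting CREB driven transcription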
[15] = target: Streptavidin (Streptomyces avidinii) (UniProt P22629); experiment: streptavidin binders on small-molecule microarray, primary screen, artefact control for SMM compound annotation, biophysical, 635/667 nm fluorescence (AID 1147); conditions: streptavidin binding, higher = more signal;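 also: signal reflects streptavidin binding to arrayed compounds as a control protein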
[16] = small-molecule binders of probe aInhba, primary screen, biochemical, small-molecule microarray, 635/667 nm fluorescence (AID 1148); conditions: higher = more signal;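 also: score merges 667nm spot fluorescence with signal-to-noise for antibody binding to printed compounds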
Torsin-1A (Homo sapiens) [17] = target: Torsin-1A (Homo sapiens) (UniProt O14656); experiment: torsin A binders from cell lysate, primary screen, small-molecule microarray, wild-type, 635/667 nm (AID 1149); conditions: COS7 hTOR1A-WT lysate, 635 nm fluorescence, higher = more signal
Torsin-1A (Homo sapiens) [18] = target: Torsin-1A (Homo sapiens) (UniProt O14656); experiment: small-molecule binders of mutant TOR1A in lysate, primary screen, cell lysate, small-molecule microarray, COS7 lysate, 635/667 nm fluorescence (AID 1150); conditions: COS7 hTOR1A mutant lysate, 635 nm fluorescence, higher = more signal;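 also: score pools 667 nm emission and signal to noise measuring lysate protein binding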
[19] = tested on: Sonic hedgehog protein (Shh); experiment: small-molecule binders of Shh protein, primary screen, biochemical, small-molecule microarray, 635/667 nm fluorescence (AID 1151); conditions: small-molecule microarray binding, 635 nm fluorescence; higher = more signal;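 also: Shh protein binding to compounds spotted on small-molecule microarray slides; score combines spot fluorescence intensity with signal-to-noise across triplicate slides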

Sequence of Follistatin (Homo sapiens) (P19883 whole entry, looked up): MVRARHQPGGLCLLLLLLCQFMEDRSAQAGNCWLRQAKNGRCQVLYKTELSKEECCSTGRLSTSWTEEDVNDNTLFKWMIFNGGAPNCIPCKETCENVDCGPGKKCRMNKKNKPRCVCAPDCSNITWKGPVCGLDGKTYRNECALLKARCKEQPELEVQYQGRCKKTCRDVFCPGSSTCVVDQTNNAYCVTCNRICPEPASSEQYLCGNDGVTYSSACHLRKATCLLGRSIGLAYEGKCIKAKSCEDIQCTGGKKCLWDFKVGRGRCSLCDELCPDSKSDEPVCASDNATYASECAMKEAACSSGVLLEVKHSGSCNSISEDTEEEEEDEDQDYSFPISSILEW
Sequence of Luciferin 4-monooxygenase (Photinus pyralis) (P08659 whole entry, looked up): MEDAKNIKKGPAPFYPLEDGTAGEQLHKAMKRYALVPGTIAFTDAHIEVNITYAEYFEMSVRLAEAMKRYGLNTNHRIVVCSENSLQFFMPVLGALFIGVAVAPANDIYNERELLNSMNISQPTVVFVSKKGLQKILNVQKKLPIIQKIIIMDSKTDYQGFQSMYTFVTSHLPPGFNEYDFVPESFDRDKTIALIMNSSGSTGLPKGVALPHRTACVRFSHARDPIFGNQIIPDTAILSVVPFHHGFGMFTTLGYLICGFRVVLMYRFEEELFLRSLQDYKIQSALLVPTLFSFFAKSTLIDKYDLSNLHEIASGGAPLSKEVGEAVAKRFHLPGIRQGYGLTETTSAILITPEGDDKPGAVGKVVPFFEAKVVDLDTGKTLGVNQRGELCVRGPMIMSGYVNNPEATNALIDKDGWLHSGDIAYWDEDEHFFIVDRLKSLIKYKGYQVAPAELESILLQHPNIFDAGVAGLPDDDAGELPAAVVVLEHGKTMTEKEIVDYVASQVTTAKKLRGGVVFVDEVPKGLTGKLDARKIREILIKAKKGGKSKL
Sequence of Fibroblast growth factor 2 (Homo sapiens) (P09038 whole entry, looked up): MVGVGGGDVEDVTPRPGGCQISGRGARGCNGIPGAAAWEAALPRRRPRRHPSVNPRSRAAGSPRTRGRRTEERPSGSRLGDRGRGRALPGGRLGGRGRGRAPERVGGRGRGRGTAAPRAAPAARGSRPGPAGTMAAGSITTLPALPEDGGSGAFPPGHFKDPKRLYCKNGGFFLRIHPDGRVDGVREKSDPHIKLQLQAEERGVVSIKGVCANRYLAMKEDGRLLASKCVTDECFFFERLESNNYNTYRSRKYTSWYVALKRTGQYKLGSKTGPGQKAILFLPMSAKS
Sequence of Focal adhesion kinase 1 (Homo sapiens) (Q05397 whole entry, looked up): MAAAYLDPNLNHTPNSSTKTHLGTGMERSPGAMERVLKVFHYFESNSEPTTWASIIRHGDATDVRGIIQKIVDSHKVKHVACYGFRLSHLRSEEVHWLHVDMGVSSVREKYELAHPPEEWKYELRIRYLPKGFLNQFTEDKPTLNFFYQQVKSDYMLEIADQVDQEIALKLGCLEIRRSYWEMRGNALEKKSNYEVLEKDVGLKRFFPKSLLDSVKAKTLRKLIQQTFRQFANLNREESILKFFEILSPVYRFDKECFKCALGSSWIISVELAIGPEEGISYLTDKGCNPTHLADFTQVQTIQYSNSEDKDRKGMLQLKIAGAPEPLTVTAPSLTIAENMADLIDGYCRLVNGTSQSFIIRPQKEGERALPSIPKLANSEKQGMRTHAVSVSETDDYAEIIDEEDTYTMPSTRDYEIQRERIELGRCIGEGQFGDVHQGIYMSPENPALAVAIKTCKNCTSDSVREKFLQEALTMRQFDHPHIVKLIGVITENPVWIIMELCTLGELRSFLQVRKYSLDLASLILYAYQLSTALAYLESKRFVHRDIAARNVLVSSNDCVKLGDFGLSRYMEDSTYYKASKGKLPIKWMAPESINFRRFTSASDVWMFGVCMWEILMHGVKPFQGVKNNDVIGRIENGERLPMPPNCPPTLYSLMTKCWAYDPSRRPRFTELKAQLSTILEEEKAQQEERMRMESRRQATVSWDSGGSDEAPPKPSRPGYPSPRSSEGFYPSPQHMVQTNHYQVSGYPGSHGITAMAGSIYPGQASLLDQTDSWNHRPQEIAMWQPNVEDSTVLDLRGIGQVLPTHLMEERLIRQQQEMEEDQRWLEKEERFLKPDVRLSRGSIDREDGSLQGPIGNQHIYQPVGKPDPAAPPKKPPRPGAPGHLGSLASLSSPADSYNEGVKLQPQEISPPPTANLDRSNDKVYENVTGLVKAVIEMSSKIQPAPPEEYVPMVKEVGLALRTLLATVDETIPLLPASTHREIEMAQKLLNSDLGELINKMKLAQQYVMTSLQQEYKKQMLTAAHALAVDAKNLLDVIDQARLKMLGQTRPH
Sequence of Torsin-1A (Homo sapiens) (O14656 whole entry, looked up): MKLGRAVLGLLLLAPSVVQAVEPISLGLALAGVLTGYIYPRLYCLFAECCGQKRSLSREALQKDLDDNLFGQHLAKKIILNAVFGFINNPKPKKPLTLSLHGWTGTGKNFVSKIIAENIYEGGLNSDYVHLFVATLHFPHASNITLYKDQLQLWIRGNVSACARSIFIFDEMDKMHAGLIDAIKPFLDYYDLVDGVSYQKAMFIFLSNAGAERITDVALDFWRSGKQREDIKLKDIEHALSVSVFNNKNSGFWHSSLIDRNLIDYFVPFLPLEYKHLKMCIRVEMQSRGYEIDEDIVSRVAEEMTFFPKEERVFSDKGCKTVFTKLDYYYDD
Sequence of Streptavidin (Streptomyces avidinii) (P22629 whole entry, looked up): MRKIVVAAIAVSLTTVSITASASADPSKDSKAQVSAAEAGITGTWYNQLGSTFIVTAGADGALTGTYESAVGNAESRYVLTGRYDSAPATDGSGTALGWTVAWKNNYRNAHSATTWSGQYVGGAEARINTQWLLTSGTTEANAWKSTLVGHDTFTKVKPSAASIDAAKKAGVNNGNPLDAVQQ

| Structure (SMILES) | composite z-score [1] | composite z-score [2] | composite z-score [3] | composite z-score [4] | composite z-score [5] | composite z-score [6] | z-score [7] | composite z-score (Lefty1) | composite z-score [8] | z-score [9] | composite z-score [10] | z-score [11] | z-score [12] | z-score [13] | z-score [14] | composite z-score [15] | composite z-score [16] | composite z-score (Torsin-1A (Homo sapiens) [17]) | composite z-score (Torsin-1A (Homo sapiens) [18]) | composite z-score [19] |
| --- | --- | --- | --- | --- | --- | --- | --- | --- | --- | --- | --- | --- | --- | --- | --- | --- | --- | --- | --- | --- |
| COC(=O)[C@@]1(Cc2ccc(OC)cc2)[C@H]2c3cc(C(=O)N(C)C)n(Cc4c(CO)[nH]cc(C)c4=O)c3C[C@H]2CN1C(=O)c1ccccc1 | 0.566 | 1.18 | 1.93 | 0.0557 | 0.0689 | -0.583 | 0.144 | 0.0267 | 0.19 | 1.48 (inactive) | -0.172 | -0.0137 (inactive) | -0.357 (inactive) | 1.15 (inactive) | 2.29 (inactive) | 0.27 | 0.0219 | 0.351 | 0.461 | -0.532 |
| CC(C)C[C@@H]1NC(=O)[C@H]2C[C@@H](C(=O)O)[C@@H](c3cccc(OCCO)c3)N2C1=O | 1.49 | 0.0559 | 0.119 | 0.267 | 1.3 | 1.66 | 0.951 | 0.797 | 0.325 | -1.07 (inactive) | -0.107 | -0.513 (inactive) | -0.443 (inactive) | 0.561 (inactive) | -0.411 (inactive) | -0.0612 | 0.0228 | 0.994 | 2.17 | 1.42 |
| CN1C(=O)C2C=CC(C(O)COCc3ccccc3)N(Nc3ccc([N+](=O)[O-])cc3[N+](=O)[O-])C2C1=O (stereo not given) | -1.08 | 1.08 | 0.903 | -0.428 | -0.232 | 0.41 | 1.89 | -0.798 | 0.333 | -1.05 (inactive) | 0.727 | 0.615 (inactive) | -0.73 (inactive) | 1.01 (inactive) | -0.252 (inactive) | -0.387 | 0.0442 | -0.306 | 0.713 | -0.997 |
| COCCOC(=O)N1C(=O)[C@@]2(c3cc(C#CCNC(N)=O)ccc31)[C@H](c1ccccc1OCCO)N1[C@H](c3ccccc3)[C@H](c3ccccc3)OC(=O)[C@H]1[C@@H]2C(=O)N1CCCCCCC1 | 0.364 | 1.17 | 0.183 | 0.858 | 1.28 | 0.937 | -1.51 | 0.76 | 1.13 | -0.193 (inactive) | 0.112 | -0.923 (inactive) | 0.342 (inactive) | 0.2 (inactive) | 1.97 (inactive) | 0.777 | 0.168 | 0.419 | 0.367 | 0.83 |
| COC(=O)C(CC#Cc1ccc2c(c1)[C@]1(C(=O)N2)[C@H](C(=O)NC[C@H](O)c2ccccc2)[C@H]2C(=O)O[C@H](c3ccccc3)[C@H](c3ccccc3)N2[C@@H]1c1ccc(O)cc1)C(=O)OC | -0.716 | -0.0341 | 0.105 | -0.906 | 0.276 | 0.0859 | -1.62 | 0.192 | 0.0123 | -0.168 (inactive) | -0.174 | -0.187 (inactive) | 1.07 (inactive) | 0.488 (inactive) | -0.517 (inactive) | -0.765 | -0.0736 | -0.93 | -0.62 | 0.21 |
| C=C[C@H](C)[C@@H](OC(=O)Nc1ccc(SC)cc1)c1ccc(OCCO)cc1 | 2.21 | 1.14 | 0.461 | -1.15 | 0.629 | 0.2 | -1.8 | 0.265 | 0.827 | -7.41 (inactive) | 0.179 | -2.91 (inactive) | -0.567 (inactive) | 6.08 (inactive) | -0.24 (inactive) | -0.363 | 0.36 | -0.0803 | 0.278 | 1.98 |
| CC(C)C[C@@H]1NC(=O)[C@@H]2C[C@H](C(=O)NCCCCCNC(=O)CS)[C@H](c3ccc(O)cc3)N2C1=O | 2.52 | -0.0315 | 0.322 | 0.0178 | 0.815 | 1.24 | -0.976 | 0.627 | 0.263 | 0.448 (inactive) | -0.025 | -4.33 (inactive) | -0.455 (inactive) | -0.809 (inactive) | -0.661 (inactive) | -0.799 | -0.045 | 1.87 | 2.08 | 1.99 |
| C=C(C(=O)CC[C@@H](OC(=O)c1cccnc1)c1cccc(OCCO)c1)C(C)C | 0.317 | -0.4 | -0.896 | 0.496 | 0.866 | 1.33 | 0.313 | 1.13 | 0.386 | -0.128 (inactive) | 0.222 | -2.97 (inactive) | -0.372 (inactive) | 1.67 (inactive) | -1.24 (inactive) | -0.0835 | -0.0736 | -0.0348 | -0.234 | 1.72 |
| CCCCCN1CC=CC23O[C@@H]4/C=C\CCCOC(=O)C4[C@H]2C(=O)N(CCO)[C@@H]3C1=O (stereo not given in full) | 2.49 | 0.87 | 1.15 | -0.728 | -0.274 | -0.0388 | -0.953 | 0.126 | 0.759 | -2.06 (inactive) | -0.243 | -2.03 (inactive) | -2.97 (inactive) | -1.98 (inactive) | -0.508 (inactive) | -0.666 | -0.183 | 0.642 | 1.58 | 0.0256 |
| [N-]=[N+]=NCc1ccccc1[C@H]1OC(c2ccc(OCCCO)cc2)=N[C@@]1(CCS(=O)(=O)c1ccccc1)C(=O)O | 0.583 | 0.667 | 0.476 | 1.03 | 0.0192 | -0.119 | -0.959 | -0.182 | 0.169 | -6.31 (inactive) | -0.0632 | -0.0569 (inactive) | 0.637 (inactive) | -0.435 (inactive) | -0.427 (inactive) | 0.729 | -0.13 | -0.359 | 0.622 | -1.37 |
